Measurements reported in PubChem BioAssay.

What was measured:
[1] = system: Human papillomavirus type 1a protein E7 (residues 44-93); assay: small molecules binding HPV E7 44-93 – biochemical, small-molecule microarray, residues 44-93, 635 nm fluorescence, primary screen (AID 1108); conditions: fluorescence 635 nm, higher = more signal;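 further: E7 fragment applied at 1 µg/mL in TBST for 1 h at 4 C; score combines spot fluorescence with its signal to noise ratio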
[2] = hepatitis C replication reporter changes, two-sided – Huh7 cells, luciferase reporter, HCV replication inhibitor project, primary screen (AID 1109); conditions: Huh7 HCV replicon luciferase reporter, 48 h; higher = more signal;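 further: huh7 hepatoma cells harbouring a luciferase neomycin HCV replicon reporter; luciferase luminescence as measure of HCV replicon replication; test concentration not given here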
[3] = biological target: Left-right determination factor 2 (Homo sapiens) (UniProt O00292); assay: small molecules binding LEFTY2 protein – biochemical, small-molecule microarray, 635 nm fluorescence scan, primary screen (AID 1110); conditions: higher = more signal
Left-right determination factor 2 (Homo sapiens), sequence (O00292 whole entry, looked up): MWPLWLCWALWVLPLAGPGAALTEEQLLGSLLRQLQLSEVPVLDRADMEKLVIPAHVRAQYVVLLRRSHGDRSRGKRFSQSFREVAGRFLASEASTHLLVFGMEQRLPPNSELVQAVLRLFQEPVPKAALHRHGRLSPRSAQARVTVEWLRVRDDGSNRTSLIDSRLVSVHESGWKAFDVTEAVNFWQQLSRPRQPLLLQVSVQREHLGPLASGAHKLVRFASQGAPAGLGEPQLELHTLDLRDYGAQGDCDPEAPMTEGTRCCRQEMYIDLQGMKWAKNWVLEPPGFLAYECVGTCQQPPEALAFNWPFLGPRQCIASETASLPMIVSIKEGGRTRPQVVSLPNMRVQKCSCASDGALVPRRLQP

[4] = biological target: Calmodulin-1 (Homo sapiens) (UniProt P0DP23); assay: small molecules binding calmodulin-1 with EGTA – biochemical, small-molecule microarray, Cy5-labelled CALM1, profiling panel (AID 1111); conditions: Cy5-CALM1 binding fluorescence, higher = more signal;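 further: labelled calmodulin applied in Tris saline Tween buffer holding calcium plus EGTA and DTT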
[5] = biological target: Calmodulin-1 (Homo sapiens) (UniProt P0DP23); assay: small molecules binding Ca-loaded calmodulin-1 – biochemical, small-molecule microarray, Cy5-labelled CALM1, plus calcium, artefact control for SMM control-protein annotation, profiling panel (AID 1112); conditions: Cy5-CALM1 binding fluorescence, higher = more signal;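 further: score merges spot fluorescence with signal to noise from triplicate slides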
[6] = probe aWnt5a binding to arrayed compounds – biochemical, biotinylated probe, 635/667 nm fluorescence, primary screen (AID 1113); conditions: small-molecule microarray, higher = more signal;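 further: score merges 667 nm fluorescence intensity with signal-to-noise per printed feature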
[7] = probe aShh binding to arrayed compounds – biochemical, biotinylated probe, 635/667 nm fluorescence, primary screen (AID 1114); conditions: small-molecule microarray, higher = more signal;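 further: probe is biotin-labelled aShh protein from a stem cell growth factor screen; measures binding of labelled protein to compounds printed on the slide; score merges feature fluorescence at 667 nm with signal-to-noise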
[8] = probe aNog binding to arrayed compounds – biochemical, biotinylated probe, 635/667 nm fluorescence, primary screen (AID 1115); conditions: small-molecule microarray, higher = more signal;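 further: probe is biotinylated aNog protein used at 0.15 µg/mL for 1 h at 4 C; z-score combines 667 nm fluorescence of each spot with its signal to noise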
[9] = biological target: Torsin-1A-interacting protein 1 (Homo sapiens) (UniProt Q5JTV8); assay: compound microarray binding of lysate hLAP1 – cell lysate, small-molecule microarray, COS7 lysate, 635/667 nm fluorescence, primary screen (AID 1116); conditions: 635 nm fluorescence, higher = more signal
Torsin-1A-interacting protein 1 (Homo sapiens), sequence (Q5JTV8 whole entry, looked up): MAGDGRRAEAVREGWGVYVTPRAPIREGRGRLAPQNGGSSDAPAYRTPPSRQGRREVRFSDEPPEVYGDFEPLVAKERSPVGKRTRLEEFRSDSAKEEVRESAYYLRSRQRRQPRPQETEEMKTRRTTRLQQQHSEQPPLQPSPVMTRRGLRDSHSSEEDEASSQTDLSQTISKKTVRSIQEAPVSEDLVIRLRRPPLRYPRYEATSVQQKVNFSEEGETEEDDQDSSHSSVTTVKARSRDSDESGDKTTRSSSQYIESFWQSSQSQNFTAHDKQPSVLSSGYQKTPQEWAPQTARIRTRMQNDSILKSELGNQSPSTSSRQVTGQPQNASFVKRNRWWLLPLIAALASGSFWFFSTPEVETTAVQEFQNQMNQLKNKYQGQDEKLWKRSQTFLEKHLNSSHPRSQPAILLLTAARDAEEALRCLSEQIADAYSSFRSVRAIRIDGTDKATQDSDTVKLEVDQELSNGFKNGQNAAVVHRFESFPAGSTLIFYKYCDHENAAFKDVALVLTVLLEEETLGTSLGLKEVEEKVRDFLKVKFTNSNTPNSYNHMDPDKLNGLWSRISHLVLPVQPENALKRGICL

[10] = biological target: Alpha-bungarotoxin (Bungarus multicinctus) (UniProt P60615); assay: compounds binding labelled alpha-BTX control protein – biochemical, small-molecule microarray, Alexa647 label, 635/667 nm fluorescence, artefact control for SMM control protein annotation, profiling panel (AID 1117); conditions: alpha-BTX-A647 binding fluorescence, higher = more signal
Alpha-bungarotoxin (Bungarus multicinctus), sequence (P60615 whole entry, looked up): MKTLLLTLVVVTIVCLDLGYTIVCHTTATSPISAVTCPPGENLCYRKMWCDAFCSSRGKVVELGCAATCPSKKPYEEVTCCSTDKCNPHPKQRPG

C=C[C@H](C)[C@@H](OC(=O)Nc1ccc(SC)cc1)c1ccc(O)c2ccccc12
composite z-score [1]: 1.41 | z-score [2]: -0.751 | composite z-score [3]: 1.23 | composite z-score [4]: 0.988 | composite z-score [5]: -0.0069 | composite z-score [6]: -0.101 | composite z-score [7]: -0.0553 | composite z-score [8]: -0.343 | composite z-score [9]: 0.575 | composite z-score [10]: 0.893

[N-]=[N+]=Nc1ccccc1[C@H]1OC(c2ccc(OCCCO)cc2)=N[C@@]1(CCS(=O)(=O)c1ccccc1)C(=O)NCc1ccccc1
composite z-score [1]: 1.46 | z-score [2]: -0.242 | composite z-score [3]: 0.565 | composite z-score [4]: 0.937 | composite z-score [5]: 0.338 | composite z-score [6]: 0.153 | composite z-score [7]: 0.0723 | composite z-score [8]: -0.487 | composite z-score [9]: 1.06 | composite z-score [10]: 0.785

[N-]=[N+]=Nc1ccccc1C[C@@]1(C(=O)N2CCCCC2)N=C(c2ccc(OCCCO)cc2)O[C@@H]1c1ccccc1
composite z-score [1]: -0.108 | z-score [2]: -1.2 | composite z-score [3]: 0.0334 | composite z-score [4]: 1.83 | composite z-score [5]: 0.914 | composite z-score [6]: -0.0459 | composite z-score [7]: -0.0904 | composite z-score [8]: 1.79 | composite z-score [9]: 1.52 | composite z-score [10]: 1.07

COCCCNC(=O)[C@]1(Cc2ccccc2)N=C(c2ccc(OCCCO)cc2)O[C@@H]1c1ccccc1CN=[N+]=[N-]
composite z-score [1]: 0.128 | z-score [2]: -2.18 | composite z-score [3]: -0.254 | composite z-score [4]: 1.02 | composite z-score [5]: 0.562 | composite z-score [6]: 0.116 | composite z-score [7]: 0.585 | composite z-score [8]: 0.918 | composite z-score [9]: 2.48 | composite z-score [10]: 0.315

CCN(CC)c1ccc(N2CC=CC34O[C@@H]5C=CCOC(=O)[C@@H]5[C@H]3C(=O)N(CCCCCCO)[C@@H]4C2=O)cc1 (stereo not given in full)
composite z-score [1]: 1.01 | z-score [2]: -1.4 | composite z-score [3]: -0.699 | composite z-score [4]: -0.333 | composite z-score [5]: 0.48 | composite z-score [6]: -0.152 | composite z-score [7]: -0.0035 | composite z-score [8]: -0.248 | composite z-score [9]: 2.01 | composite z-score [10]: -0.226

[N-]=[N+]=Nc1ccccc1C[C@]1(C(=O)NCc2ccccc2)N=C(c2ccc(OCCCO)cc2)O[C@H]1c1ccccc1N=[N+]=[N-]
composite z-score [1]: 1.42 | z-score [2]: -2.34 | composite z-score [3]: -0.366 | composite z-score [4]: 1.99 | composite z-score [5]: 0.177 | composite z-score [6]: 0.164 | composite z-score [7]: 0.149 | composite z-score [8]: -0.237 | composite z-score [9]: 1.02 | composite z-score [10]: 1.48

C=CC[C@@]1(C(=O)N2CCCCC2)N=C(c2ccc(OCCCO)cc2)O[C@@H]1c1ccccc1N=[N+]=[N-]
composite z-score [1]: 1.46 | z-score [2]: -1.62 | composite z-score [3]: 0.227 | composite z-score [4]: 1.27 | composite z-score [5]: 0.613 | composite z-score [6]: 0.0472 | composite z-score [7]: 0.214 | composite z-score [8]: 1.54 | composite z-score [9]: 1.05 | composite z-score [10]: 2.11

COc1ccc(C#Cc2ccc3c(c2)[C@]2(C(=O)N3)[C@H](c3ccc(O)cc3)N3[C@H](c4ccccc4)[C@H](c4ccccc4)OC(=O)[C@H]3[C@@H]2C(=O)N2CCc3cc(OC)c(OC)cc3C2)cc1
composite z-score [1]: 1.36 | z-score [2]: -1.11 | composite z-score [3]: 0.406 | composite z-score [4]: 1.02 | composite z-score [5]: 0.745 | composite z-score [6]: -0.0643 | composite z-score [7]: -0.161 | composite z-score [8]: -0.0503 | composite z-score [9]: 0.7 | composite z-score [10]: 1.67

COc1ccc([Si](C)(C)[C@H]2[C@H](CC(=O)N3CCC[C@H]3CO)O[C@@]3(C(=O)N(Cc4cccc(N5CCOC5=O)c4)c4ccccc43)[C@@H]2C)cc1
composite z-score [1]: 1.23 | z-score [2]: -2.44 | composite z-score [3]: 1.05 | composite z-score [4]: -0.133 | composite z-score [5]: -0.834 | composite z-score [6]: -0.124 | composite z-score [7]: -0.0553 | composite z-score [8]: 0.0258 | composite z-score [9]: 0.368 | composite z-score [10]: 1.58

CCCCC(=C=CC[C@@H](O)c1cccc(OCCO)c1)C[C@@H](O)c1ccccn1
composite z-score [1]: 1.35 | z-score [2]: -0.617 | composite z-score [3]: 0.229 | composite z-score [4]: 1.16 | composite z-score [5]: -0.946 | composite z-score [6]: -0.0735 | composite z-score [7]: -0.0553 | composite z-score [8]: 0.144 | composite z-score [9]: 1.25 | composite z-score [10]: 1.16

O=C(O)[C@@]1(CCS(=O)(=O)c2ccccc2)N=C(c2ccc(OCCCO)cc2)O[C@H]1c1ccccc1
composite z-score [1]: 1.32 | z-score [2]: -0.124 | composite z-score [3]: -0.665 | composite z-score [4]: 2.47 | composite z-score [5]: 0.967 | composite z-score [6]: -0.0084 | composite z-score [7]: 0.0639 | composite z-score [8]: 1.1 | composite z-score [9]: 1.08 | composite z-score [10]: 0.524

COc1ccc([Si](C)(C)[C@@H]2[C@@H](CC(=O)N3Cc4ccccc4C[C@H]3CO)O[C@]3(C(=O)N(Cc4cccc(N5CCC5=O)c4)c4ccccc43)[C@H]2C)cc1
composite z-score [1]: 1.12 | z-score [2]: -3.58 | composite z-score [3]: 0.558 | composite z-score [4]: 0.18 | composite z-score [5]: 0.0915 | composite z-score [6]: -0.1 | composite z-score [7]: -0.0709 | composite z-score [8]: 0.0001 | composite z-score [9]: 0.111 | composite z-score [10]: 1.08

NCCCCCCNC(=O)[C@H]1C[C@H]2C(=O)N[C@@H](Cc3ccccc3)C(=O)N2[C@H]1c1cccc(OCCO)c1
composite z-score [1]: 0.694 | z-score [2]: 0.794 | composite z-score [3]: 0.146 | composite z-score [4]: 2.14 | composite z-score [5]: 0.857 | composite z-score [6]: -0.0718 | composite z-score [7]: 0.356 | composite z-score [8]: 0.0574 | composite z-score [9]: 1.6 | composite z-score [10]: 0.576

O=C1[C@H]2C=C(I)[C@H](C[C@@H]2OCCCCO)[C@@]12CO2
composite z-score [1]: -0.417 | z-score [2]: -2.55 | composite z-score [3]: -0.244 | composite z-score [4]: -0.754 | composite z-score [5]: -0.749 | composite z-score [6]: -0.128 | composite z-score [7]: 0.133 | composite z-score [8]: 0.109 | composite z-score [9]: 0.452 | composite z-score [10]: -0.132

C=CCC(OC(C)=O)[C@@H]1[C@@H](N(Cc2ccc(-c3cccc(C(F)(F)F)c3)o2)C(=O)Cc2ccc(OC)cc2)c2cc(OCCCO)ccc2N1C(=O)c1ccc2ccccc2c1 (stereo not given in full)
composite z-score [1]: -0.759 | z-score [2]: 0.613 | composite z-score [3]: -0.394 | composite z-score [4]: -0.477 | composite z-score [5]: -0.506 | composite z-score [6]: -0.124 | composite z-score [7]: -0.214 | composite z-score [8]: -0.261 | composite z-score [9]: -0.157 | composite z-score [10]: -0.0185

[N-]=[N+]=NCc1ccccc1[C@@H]1OC(c2ccc(OCCCO)cc2)=N[C@]1(CCS(=O)(=O)c1ccccc1)C(=O)N1CCCCC1
composite z-score [1]: 1.48 | z-score [2]: -1.87 | composite z-score [3]: 0.334 | composite z-score [4]: 1.79 | composite z-score [5]: 0.415 | composite z-score [6]: 0.0873 | composite z-score [7]: 0.333 | composite z-score [8]: -0.316 | composite z-score [9]: 1.04 | composite z-score [10]: 1.34
